IL1B secr inh – inflammasome signaling inhibition, IL-1 beta readout. 360,000 tested, 4.7% active. THP-1 LPS/ATP IL-1B secretion, AlphaLISA, 16 h; stronger effect = lower value. activity change, % at 57.5 µM; in the data active = activity change below about -50%; inconclusive = mostly about -30% to -49%
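Secreted IL-1B measured by AlphaLISA bead assay after 16 h compound exposure of THP-1 cells; compounds (final up to 57.5 uM) added 1 h before LPS (250 ng/mL) and ATP (1.25 mM) stimulation; lower signal means less secretion.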
HT1080 IDH1KD tx – HT-1080 IDH1 knockdown cell toxicity (counter line); 360,000 tested, 2% active; AID 686971; HT-1080 IDH1 knockdown viability, ATP luminescence, 48 h; Potency, µM (series often up to 46.1 µM), for inactives: at the highest dose activity, negative = toxicity, most hits filed as cytotoxic;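 note: potency is the fitted concentration of half-maximal effect; 0% = DMSO wells and -100% = cell-free medium wells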
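IDH1KD HT-1080 cells, 750/well, RPMI + 5% FBS; compound pinned after 2 h settling; 48 h, 37 °C; CellTiter-Glo luminescence; % activity normalised to DMSO and no-cell wells; curves fitted, classed by r2 and efficacy.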
HT1080NT lethal – kills 2HG-producing HT-1080-NT fibrosarcoma cells; AID 686970; Potency, µM (doses to about 46.1 µM), for inactives: top-dose activity, negative = less viability, hits mostly cytotoxic; HT-1080-NT fibrosarcoma viability, CellTiter-Glo ATP luminescence, 48 h; 360,000 tested, 1.6% active;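 note: NT is the 2HG producing partner of a matched IDH1 knockdown line; potency is the fitted concentration of half-maximal effect; 0% = DMSO-treated cells and -100% = media-only wells without cells; nearly all actives have a fitted effect of over 55% in size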
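Viability by CellTiter-Glo luminescence after 48 h compound exposure at 37C of HT-1080-NT cells (750/well, RPMI, 5% FBS). % activity scaled between DMSO wells and medium-only wells, then curve-fitted and categorized by curve class.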
DT40 TDP1 CPT – growth inhibition of DT40 Tdp1-/-;hTDP1 cells with camptothecin (screen for TDP1 inhibitors); chicken DT40 Tdp1-/-;hTDP1 cells + 20 nM CPT, ATP luminescence, 48 h; Potency, µM (doses to about 46.2 µM), without a hit: top-dose activity change, negative = growth inhibition, most hits filed as inhibitors; 420,000 tested, 12% active; note: potency is the fitted concentration of half-maximal effect; nearly all actives have a fitted effect of over 55% in size
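Chicken DT40 Tdp1-/- cells stably complemented with human TDP1 were seeded at 400 cells/well in medium containing 20 nM camptothecin, exposed to pin-transferred compounds, and grown at 37 °C for at least 48 hr. Viability was read as ATP luminescence.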
TDP1 cell noCPT – qHTS for Inhibitors of human tyrosyl-DNA phosphodiesterase 1 (TDP1): qHTS in cells in absence of CPT; 420,000 tested, 15% active; DT40 Tdp1-/- hTDP1 cells, no CPT, ATP luminescence, 48 h; Potency, µM (doses to about 46.2 µM), for the others: at the highest dose activity change, negative = growth inhibition, hits mostly inhibitors; note: potency is the fitted concentration of half-maximal effect; nearly all actives have a fitted effect of over 55% in size
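Compound effects on proliferation are scored in DT40 Tdp1-/-;hTDP1 cells in the absence of CPT. ATP levels (CellTiter-Glo luminescence) are recorded after a ≥48 hr, 37 °C incubation.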
* = called active by the depositor; i = inactive; ? = inconclusive; · = not tested or not shown; [ ] = dose if it differs, or a comment. Sampled rows, rich in hits. Any-hit rate of the full collection: about 19%. Unless noted, calls come from the whole dose curve; as a rule, active = well fitted curve in the direction sought with a large enough effect; inconclusive = small, poorly fitted or top-dose-only effect, or another doubt; inactive = no such curve, though single readings can be large; an effect the other way counts as inactive or inconclusive. Unless noted, % is set by controls: 0 for no effect and ±100 for the full control effect.

SMILES	IL1B secr inh	HT1080 IDH1KD tx	HT1080NT lethal	DT40 TDP1 CPT	TDP1 cell noCPT
Cc1ccnn1-c1ccc(C(=O)OCC(=O)Nc2ccc(F)cc2)cc1	2.2	0.9%	-0.4%	-11.0%	-17.2%
COc1cccc2sc3cc(C#CC4(O)CCCCC4)ccc3c(=O)c12	?	?	?	7.31µM*	?
COc1ccc2cc3cc(C(=O)NCCc4ccc(OC)c(OC)c4)oc3nc2c1	?	-18.9%	-22.7%	11.6µM*	18.4µM*
O=C(Oc1ccccc1)N1CCC2(CC1)CCN(c1ccncc1)CC2	·	·	·	14.6µM*	14.6µM*
COc1ccc(C=NNC(=O)c2ccccc2NS(=O)(=O)c2cccs2)cc1O	9.1	6.6%	3.3%	-2.4%	-4.9%
Cc1nn(-c2ccccc2)c(N2CCCC2)c1/C=N/NC(=O)c1cc(-c2cccs2)nc2ccccc12	-5.0	7.6%	-5.2%	?	14.6µM*
CCc1cc(C(=O)N=Nc2c(O)[nH]c3ccc([N+](=O)[O-])cc23)c2ccccc2n1	27.7	?	?	?	?
CCOc1ccccc1C(=O)N/N=C/c1cccc2cccnc12	50.0	?	-28.8%	?	?
CCOC(=O)/C(=C/c1ccco1)NC(=O)c1ccc(Br)o1	37.1	3.8%	7.8%	11.2%	-2.0%
COc1ccc(C(=O)N/N=C/c2cccc3cccnc23)cc1	133.0	?	-15.9%	4.11µM*	4.61µM*
CCC(=O)N1CCc2cc(S(=O)(=O)NCCC(=O)N3CCN(c4cccc(C)c4)C(C)C3)ccc21 (centres undefined)	-3.3	-1.0%	-21.2%	20.6µM*	9.2µM*
COc1ccc(C(=O)c2ccccc2C(=O)c2ccccc2)cc1	-4.8	4.3%	0.7%	?	16.4µM*
COc1ccc(CNC(=O)Cn2c(-c3ccccc3)cc(C(C)=O)c2C)cc1OC	·	·	·	10.3µM*	?
COCCCn1c(N)c(-c2nc3ccccc3n2C)c2nc3ccccc3nc21	?	?	-4.3%[9.24 µM]	25.9µM*	23.1µM*
O=C(/C=C/c1ccccc1Cl)NCc1ccco1	-27.3	-4.9%	-9.6%[9.24 µM]	-12.1%	?
CCOc1ccccc1-c1cc(C(=O)Nc2ccc(C(=O)O)cc2)c2ccccc2n1	24.0	-5.0%	0.8%	?	-28.5%
Cc1cc(NC(=O)CSc2ncc(C(=O)Nc3ccccc3)c(=O)n2C)no1	·	·	·	-3.0%	1.2%
COc1ccc(C(CC(=O)c2ccc(O)cc2)S(=O)(=O)c2ccc(C)cc2)cc1 (centres undefined)	-50.8*	?	?	-7.1%	?
O=C(NC(=S)NCCC1=CCCCC1)c1ccccc1Br	64.1	-14.8%	-16.5%	?	16.4µM*
COc1cc2c(cc1OC)C(=O)OC2	·	·	·	1.1%	17.4%
O=C(CNC(=O)c1ccc(Cl)c([N+](=O)[O-])c1)OCN1C(=O)c2ccccc2C1=O	-25.7	1.5%	8.4%	-2.9%	5.7%
COc1ccc(Cl)cc1NC(=O)Nc1ccc(C(=O)N2CCOCC2)cc1	-63.0*	9.0%	6.4%	-24.3%	-26.3%
Cc1c(C(=O)NCc2cccc(C(F)(F)F)c2)sc(=O)n1Cc1cccc(F)c1	-61.8*	?	?	?	?
CC1CCN(C(=O)Nc2ccc3nc(-c4ccco4)c(-c4ccco4)nc3c2)CC1	·	·	·	11.2µM*	?
CC1(C)CC(=O)c2cnc(N3CCc4ccccc43)nc2C1	·	-3.2%	0.7%	?	25.9µM*
SMILES	IL1B secr inh	HT1080 IDH1KD tx	HT1080NT lethal	DT40 TDP1 CPT	TDP1 cell noCPT
O=c1[nH]n(CCO)c(=O)c2cccnc12	-1.9	5.5%	22.7%	7.5%	-1.8%
Cc1ccc2nc(Nc3ccc4[nH]c(=O)[nH]c4c3)c(-n3nc(C)cc3C)nc2c1	-89.5*	4.4%[9.24 µM]	?	?	?
CC(C)(c1ccccc1)c1ccc(OCCN2CCOCC2)cc1	40.1	-6.3%	-3.6%	?	16.4µM*
CCOP(=O)(OCC)C(NC(=O)Nc1ccc(Cl)cc1)c1ccccc1 (centres undefined)	6.2	1.2%	4.6%	-5.8%	-28.6%
CN(C)c1ccc(NC(=O)CSc2nc(N)c(C(=O)Nc3ccc(N(C)C)cc3)s2)cc1	?	?	-25.6%	10µM*	12.6µM*
C=CCN1C(=O)NC(c2ccc(OC)cc2)(C(F)(F)F)S/C1=C(\C#N)c1nnc(N2CCOCC2)n1-c1ccccc1 (centres undefined)	-52.4*	3.4%	?	12.6%	-9.7%
CCc1cccc(NC(=O)Nc2csc3c2CCCC3)c1	·	·	·	20.6µM*	23.1µM*
COc1ccc2c(=O)c(C(=O)NCc3ccccc3)c[nH]c2c1	-1.3	-28.8%	-24.2%	-23.7%	?
Cc1cc(S(=O)(=O)NCc2ccccc2)ccc1OCC(=O)N1CCCC1	i	-10.3%	2.1%	0.7%	-12.2%
COc1ccc(-c2csc(NC(=O)C3=COCCO3)n2)c(OC)c1	-19.6	-4.3%	-5.3%	-7.6%	-27.9%
CNC(=O)C1CCC(Cn2c(=O)c3sccc3n(CC(=O)NCc3cccc(OC)c3)c2=O)CC1 (centres undefined)	·	·	·	-6.3%	-12.3%
CCn1c(SCC(=O)N2CCCC2)nc2c(c1=O)SC(C)C2 (centres undefined)	6.0	3.3%	8.5%	1.1%	-18.8%
COc1ccc(OC)c(S(=O)(=O)Nc2cccc3ccccc23)c1	17.8	-11.2%	-19.1%	-13.7%	?
COc1ccc(/C=N/c2c(-c3ccc(OC)cc3)nc3n2CCS3)cc1	?	1.9%	12.3%	?	16.4µM*
COc1ccc(CNc2ccc(S(N)(=O)=O)cc2)c(OC)c1OC	-4.3	-2.5%	-5.4%	-23.9%	-7.6%
CC(C)OC(=O)c1c(NC(=O)c2cccc(C(F)(F)F)c2)sc2c1CCCC2	·	·	·	-2.9%	-23.7%
Cc1ccc2c(Sc3ccc(Cl)cc3)c(C(=O)N3CCC(C)CC3)[nH]c2c1	·	·	·	16.4µM*	20.6µM*
COc1ccc(C(C)NCCC(c2ccc(OC(C)C)cc2)c2ccccc2OC)cc1 (centres undefined)	-98.5*	?	14.6µM*	5.8µM*	5.8µM*
CN(CC(=O)Nc1ccc(F)c(F)c1F)C(=O)CCCSc1nc2ccccc2[nH]1	11.7	1.2%	5.6%	?	?
COc1ccc(CNC(=O)C2CCN(S(=O)(=O)c3ccc(F)cc3)CC2)cc1	·	·	·	-29.8%	-23.9%
COc1ccc(OC)c(N(CC(=O)NCCc2ccc(OC)c(OC)c2)S(=O)(=O)c2ccccc2)c1	17.3	-0.8%	-3.4%	?	?
CCN(C(=O)CN1C(=O)NC2(CCCC2)C1=O)c1nc2c(C)cccc2s1	-6.1	-17.3%	-1.4%	?	13µM*

Screens from PubChem.
